The nature of experiment [1]: Human pregnane X receptor (PXR) small molecule agonists, qHTS cell viability counter screen (AID 1346977). Further: nearly all actives have a fitted effect of over 50% in size. The procedure, abridged:
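After a 5hr pre-incubation, PXR-Luc HepG2 cells received compounds plus positive control in DMSO and were kept 24hr at 37C. Cell viability was quantified by fluorescence from CellTiter-Fluor added for the final hour.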
(In qHTS, concentration-response curves come from the screen itself.)

The nature of experiment [2]: Caspase-3/7 induction in HepG2 cells by small molecules, qHTS assay (AID 1346978). Further: nearly all actives have a fitted effect of over 15% in size. The procedure, abridged: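 Wild-type HepG2 cells, 2,000/well, settled 5 hr at 37 C and 5% CO2, then compound-treated for 17 hr; caspase-3/7 activity read by luminescent Caspase-Glo 3/7 after 30 min at room temperature.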
Experiment [3] in a line: Caspase-3/7 induction in CHO-K1 cells by small molecules, qHTS cell viability counter screen (AID 1346979). Further: nearly all actives have a fitted effect of over 35% in size. Further: potency means the concentration at half of the fitted maximal effect. The procedure, abridged:
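Multiplexed with Caspase-Glo 3/7 in CHO-K1 cells, this counter screen added CellTiter-Fluor after 16hr of compound exposure and recorded fluorescence 1hr later.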

Experiment [4] in a line: Caspase-3/7 induction in CHO-K1 cells by small molecules, qHTS assay (AID 1346980). Further: nearly all actives have a fitted effect of over 15% in size. The procedure, abridged: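 Wild-type CHO-K1 cells exposed to compounds for 17hr at 37 C, 5% CO2. Caspase-3/7 activity then measured by Caspase-Glo 3/7 luminescence after 30min at room temperature.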
The nature of experiment [5]: Caspase-3/7 induction in HepG2 cells by small molecules, qHTS cell viability counter screen (AID 1346981). Further: nearly all actives have a fitted effect of over 30% in size. Further: potency means the concentration at half of the fitted maximal effect. The procedure, abridged: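 Cell viability is measured as a cytotoxicity counter screen alongside the Caspase-Glo 3/7 readout in identical wells. Wild-type HepG2 cells are treated with test compounds for 16 hr at 37 C before CellTiter-Fluor addition and a 1-hr incubation.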

Experiment [6] deals with Nuclear receptor subfamily 1 group I member 2 (Homo sapiens) (UniProt O75469). In words: Human pregnane X receptor (PXR) small molecule agonists, qHTS assay (AID 1346982). Further: nearly all actives have a fitted effect of over 35% in size. Further: potency means the concentration at half of the fitted maximal effect. The procedure, abridged: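 Cells: HepG2 stably carrying PXR-Luc. Medium held 5% charcoal-stripped FBS. Compounds in DMSO added after 5 hr plating, incubated 24 hr, then luminescence quantified with ONE-Glo.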

Experiment [7] has as its target Cytochrome P450 2D6 (Homo sapiens) (UniProt P10635). The experiment in a line: Cytochrome P450 Family 2 Subfamily D Member 6 (CYP2D6) small molecule antagonists: luciferase reporter qHTS assay (AID 1671196). Further: nearly all actives have a fitted effect of over 50% in size. Further: potency means the concentration at half of the fitted maximal effect. The procedure, abridged:
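Enzyme and proluciferin substrate were first combined with test chemical for 10 min at room temperature. Adding NADPH regeneration solution started a 1 h reaction, stopped with luciferin detection reagent and read by luminescence 20 min later.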
For orientation: A reporter such as luciferase makes a cellular process visible.

The target of experiment [8] is Cytochrome P450 2C19 (Homo sapiens) (UniProt P33261). In words: Cytochrome P450 Family 2 Subfamily C Member 19 (CYP2C19) small molecule antagonists: luciferase reporter qHTS assay (AID 1671197). Further: nearly all actives have a fitted effect of over 65% in size. Further: potency means the concentration at half of the fitted maximal effect. The procedure, abridged:
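Light output is proportional to CYP2C19 activity: proluciferin substrate is converted to luciferin, then detected by a luciferin detection reagent that also stops the 1 h, 37C NADPH-driven reaction. Ketoconazole serves as positive control.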

The target in experiment [9] is Cytochrome P450 1A2 (Homo sapiens) (UniProt P05177). In words: Cytochrome P450 Family 1 Subfamily A Member 2 (CYP1A2) small molecule antagonists: luciferase reporter qHTS assay (AID 1671199). Further: nearly all actives have a fitted effect of over 50% in size. Further: potency means the concentration at half of the fitted maximal effect. The procedure, abridged:
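Compounds were incubated with CYP1A2 and a luminogenic proluciferin substrate for 10 min at room temperature before the reaction was started with NADPH regeneration solution. After 1 h, detection reagent was added and light output, proportional to CYP activity, was recorded.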

Experiment [10] deals with Voltage-gated inwardly rectifying potassium channel KCNH2 (Homo sapiens) (UniProt Q12809). In words: Human Ether-a-go-go-Related Gene (hERG) channel small molecule antagonists: fluorescence cell-based qHTS assay (AID 1671200).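 Further: hERG-expressing U2OS cells given a thallium stimulus after FluxOR II dye loading; series mostly up to about 77 µM; nearly all actives have a fitted effect of over 50% in size.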 The procedure, abridged:
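Cell line hERG-U2OS; dye FluxOR II, 1 h RT dark; Tl+ stimulus; ex 480/em 540 nm, read each second for 2 min.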
(In general: hERG is a cardiac potassium channel; its block is linked to QT prolongation.)

In experiment [11] the target is Cytochrome P450 2C9 (Homo sapiens) (UniProt P11712). The experiment in a line: Cytochrome P450 Family 2 Subfamily C Member 9 (CYP2C9) small molecule antagonists: luciferase reporter qHTS assay (AID 1671198). Further: nearly all actives have a fitted effect of over 50% in size. Further: potency means the concentration at half of the fitted maximal effect. The procedure, abridged: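 P450-Glo proluciferin substrate with CYP2C9 enzyme; 10 min RT preincubation, then NADPH regeneration 1 h at 37C; luciferin detection reagent 20 min RT, luminescence in relative luminescence units.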

In experiment [12] the target is Cytochrome P450 3A4 (Homo sapiens) (UniProt P08684). The experiment in a line: Cytochrome P450 Family 3 Subfamily A Member 4 (CYP3A4) small molecule antagonists: luciferase reporter qHTS assay (AID 1671201). Further: nearly all actives have a fitted effect of over 50% in size. Further: potency means the concentration at half of the fitted maximal effect. The procedure, abridged: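 Room-temperature assay throughout: 10 min compound–enzyme/substrate preincubation, 1 h reaction after NADPH regeneration solution, 20 min detection. Luciferin formed from proluciferin substrate is quantified by luminescence.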

Experiment [13] deals with Nuclear receptor subfamily 1 group I member 2 (Rattus norvegicus) (UniProt Q9R1A7). The experiment in a line: Rat pregnane X receptor (rPXR) activation by small molecules, qHTS assay (AID 1346983). Further: nearly all actives have a fitted effect of over 20% in size. The settings on record: rPXR luciferase reporter cells, One-Glo luminescence, 24 h; stronger effect = higher value. The procedure, abridged:
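Cell-based rPXR activation assay: rPXR cells, 2,000 per well, rested 5hr at 37 C, then exposed to compounds in DMSO for 24 hr at 37 C. Luciferase activity read by One-Glo luminescence after 30 min at room temperature.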

In experiment [14] the target is Nuclear receptor subfamily 1 group I member 2 (Homo sapiens) (UniProt O75469). In words: CYP3A4 induction through human pregnane X receptor (PXR) by small molecules, qHTS assay (AID 1346984). Further: nearly all actives have a fitted effect of over 40% in size. The procedure, abridged:
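Quantitative HTS in DPX-2 cells, i.e. HepG2 transfected with PXR response element and CYP3A4-promoter luciferase. Compounds in DMSO incubated 24hr at 37C; then P450-Glo CYP3A4 substrate, 3uM final, 3hr; One-Glo luminescence.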

Experiment [15] has the same target. The experiment in a line: Human pregnane X receptor (PXR) activation by small molecules, qHTS assay (AID 1346985). Further: nearly all actives have a fitted effect of over 40% in size. The procedure, abridged: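 DPX-2 cells (HepG2 co-transfected with a PXR response element and a CYP3A4-promoter luciferase construct) were seeded at 2,000 per well, rested 5 hr at 37C, then exposed to DMSO-dissolved compounds for 24 hr. Activation was read as luciferase luminescence.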

Several values for one entry are separate records, joined by “and”; a condition that tells them apart may be missing. Identical values can stand only once. Inconclusive results are not listed. Some compounds were tested as several samples or in several runs, with calls that do not always agree. Activity calls are given as the source filed them. The call rests on the fitted dose curve; in most records, active means well fitted curve in the direction sought with a large enough effect in the repeat runs; inconclusive means weak or mixed curves; inactive means no such curve, though single readings can be large; an effect the other way counts as inactive or inconclusive.
On the % scale 0 is the no-effect control and ±100 the full control effect.

Chain of Cytochrome P450 2C9 (Homo sapiens) (P11712 whole entry, looked up): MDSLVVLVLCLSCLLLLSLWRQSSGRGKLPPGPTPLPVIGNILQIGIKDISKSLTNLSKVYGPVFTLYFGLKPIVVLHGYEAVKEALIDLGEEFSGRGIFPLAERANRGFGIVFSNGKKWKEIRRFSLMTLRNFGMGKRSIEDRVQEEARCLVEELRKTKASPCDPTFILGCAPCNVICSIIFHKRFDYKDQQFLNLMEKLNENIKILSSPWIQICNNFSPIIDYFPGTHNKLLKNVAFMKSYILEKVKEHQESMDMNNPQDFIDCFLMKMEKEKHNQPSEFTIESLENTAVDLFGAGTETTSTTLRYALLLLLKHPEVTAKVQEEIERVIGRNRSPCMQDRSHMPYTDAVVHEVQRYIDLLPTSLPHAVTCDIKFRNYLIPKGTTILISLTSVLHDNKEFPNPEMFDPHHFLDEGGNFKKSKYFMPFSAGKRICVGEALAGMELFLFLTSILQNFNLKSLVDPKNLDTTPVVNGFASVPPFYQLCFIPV
Chain of Nuclear receptor subfamily 1 group I member 2 (Homo sapiens) (O75469 whole entry, looked up): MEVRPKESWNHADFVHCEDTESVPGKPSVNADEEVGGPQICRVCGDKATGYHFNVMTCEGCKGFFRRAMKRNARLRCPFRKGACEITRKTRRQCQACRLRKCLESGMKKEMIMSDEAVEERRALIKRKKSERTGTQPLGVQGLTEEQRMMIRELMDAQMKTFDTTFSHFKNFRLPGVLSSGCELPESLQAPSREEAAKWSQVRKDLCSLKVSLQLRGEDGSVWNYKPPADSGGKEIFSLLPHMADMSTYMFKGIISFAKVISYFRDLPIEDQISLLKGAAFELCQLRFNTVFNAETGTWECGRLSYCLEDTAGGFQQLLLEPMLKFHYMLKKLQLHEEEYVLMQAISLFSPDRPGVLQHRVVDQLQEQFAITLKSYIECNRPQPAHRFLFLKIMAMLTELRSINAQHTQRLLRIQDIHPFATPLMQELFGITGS
Chain of Voltage-gated inwardly rectifying potassium channel KCNH2 (Homo sapiens) (Q12809 whole entry, looked up): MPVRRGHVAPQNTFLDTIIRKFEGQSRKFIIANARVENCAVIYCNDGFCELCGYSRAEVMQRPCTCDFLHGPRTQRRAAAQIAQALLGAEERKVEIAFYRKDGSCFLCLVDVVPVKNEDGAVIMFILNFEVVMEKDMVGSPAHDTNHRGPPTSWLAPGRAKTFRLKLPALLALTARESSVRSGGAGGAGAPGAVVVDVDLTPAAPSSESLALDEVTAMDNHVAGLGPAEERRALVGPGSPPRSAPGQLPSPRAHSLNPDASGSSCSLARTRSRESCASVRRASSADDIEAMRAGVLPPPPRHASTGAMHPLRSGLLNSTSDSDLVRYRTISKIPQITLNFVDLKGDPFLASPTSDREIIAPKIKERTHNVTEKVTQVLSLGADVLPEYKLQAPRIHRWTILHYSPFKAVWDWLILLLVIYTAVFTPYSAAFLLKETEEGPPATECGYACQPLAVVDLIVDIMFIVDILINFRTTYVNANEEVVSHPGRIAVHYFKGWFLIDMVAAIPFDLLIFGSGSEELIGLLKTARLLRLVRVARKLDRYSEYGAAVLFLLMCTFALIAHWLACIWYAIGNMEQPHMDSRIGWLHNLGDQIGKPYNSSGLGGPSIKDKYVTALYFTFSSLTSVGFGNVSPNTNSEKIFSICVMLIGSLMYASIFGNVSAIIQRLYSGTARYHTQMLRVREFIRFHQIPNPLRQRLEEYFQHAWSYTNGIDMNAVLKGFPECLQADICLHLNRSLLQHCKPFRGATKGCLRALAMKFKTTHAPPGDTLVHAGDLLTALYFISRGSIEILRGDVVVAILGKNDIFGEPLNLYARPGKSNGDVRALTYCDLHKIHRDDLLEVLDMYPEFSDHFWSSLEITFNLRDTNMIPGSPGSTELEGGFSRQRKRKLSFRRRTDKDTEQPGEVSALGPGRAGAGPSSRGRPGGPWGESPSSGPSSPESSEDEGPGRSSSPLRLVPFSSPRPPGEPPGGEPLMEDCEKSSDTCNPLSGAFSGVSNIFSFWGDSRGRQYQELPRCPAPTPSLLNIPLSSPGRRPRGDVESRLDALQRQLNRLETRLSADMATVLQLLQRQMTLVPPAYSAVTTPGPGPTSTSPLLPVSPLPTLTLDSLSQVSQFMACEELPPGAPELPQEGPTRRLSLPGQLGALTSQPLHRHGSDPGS
Chain of Cytochrome P450 3A4 (Homo sapiens) (P08684 whole entry, looked up): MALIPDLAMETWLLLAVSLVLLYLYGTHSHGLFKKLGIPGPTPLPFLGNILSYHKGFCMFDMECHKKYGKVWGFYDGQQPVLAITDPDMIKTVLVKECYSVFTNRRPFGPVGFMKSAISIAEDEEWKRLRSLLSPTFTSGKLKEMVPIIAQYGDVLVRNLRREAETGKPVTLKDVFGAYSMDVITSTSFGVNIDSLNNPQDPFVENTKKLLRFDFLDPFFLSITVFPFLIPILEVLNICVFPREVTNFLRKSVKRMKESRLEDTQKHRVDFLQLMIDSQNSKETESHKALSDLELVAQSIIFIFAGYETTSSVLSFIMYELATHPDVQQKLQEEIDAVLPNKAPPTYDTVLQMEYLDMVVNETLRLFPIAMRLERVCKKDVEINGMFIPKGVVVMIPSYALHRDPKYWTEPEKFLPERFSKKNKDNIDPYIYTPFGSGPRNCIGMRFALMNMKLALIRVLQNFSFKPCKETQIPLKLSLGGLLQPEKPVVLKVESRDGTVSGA
Chain of Cytochrome P450 1A2 (Homo sapiens) (P05177 whole entry, looked up): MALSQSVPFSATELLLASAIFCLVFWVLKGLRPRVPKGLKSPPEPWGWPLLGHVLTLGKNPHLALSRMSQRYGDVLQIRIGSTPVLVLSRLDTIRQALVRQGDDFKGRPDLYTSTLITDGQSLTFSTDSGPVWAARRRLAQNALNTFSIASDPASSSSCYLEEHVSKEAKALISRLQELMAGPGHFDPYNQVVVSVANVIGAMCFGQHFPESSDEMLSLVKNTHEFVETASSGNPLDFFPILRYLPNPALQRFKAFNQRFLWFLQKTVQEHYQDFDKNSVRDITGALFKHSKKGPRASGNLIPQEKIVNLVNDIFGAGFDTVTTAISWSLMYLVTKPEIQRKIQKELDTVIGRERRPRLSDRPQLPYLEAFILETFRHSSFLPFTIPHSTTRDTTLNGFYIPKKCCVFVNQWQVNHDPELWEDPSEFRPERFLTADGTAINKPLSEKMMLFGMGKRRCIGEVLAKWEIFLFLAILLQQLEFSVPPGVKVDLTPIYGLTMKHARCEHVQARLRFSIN
Chain of Cytochrome P450 2D6 (Homo sapiens) (P10635 whole entry, looked up): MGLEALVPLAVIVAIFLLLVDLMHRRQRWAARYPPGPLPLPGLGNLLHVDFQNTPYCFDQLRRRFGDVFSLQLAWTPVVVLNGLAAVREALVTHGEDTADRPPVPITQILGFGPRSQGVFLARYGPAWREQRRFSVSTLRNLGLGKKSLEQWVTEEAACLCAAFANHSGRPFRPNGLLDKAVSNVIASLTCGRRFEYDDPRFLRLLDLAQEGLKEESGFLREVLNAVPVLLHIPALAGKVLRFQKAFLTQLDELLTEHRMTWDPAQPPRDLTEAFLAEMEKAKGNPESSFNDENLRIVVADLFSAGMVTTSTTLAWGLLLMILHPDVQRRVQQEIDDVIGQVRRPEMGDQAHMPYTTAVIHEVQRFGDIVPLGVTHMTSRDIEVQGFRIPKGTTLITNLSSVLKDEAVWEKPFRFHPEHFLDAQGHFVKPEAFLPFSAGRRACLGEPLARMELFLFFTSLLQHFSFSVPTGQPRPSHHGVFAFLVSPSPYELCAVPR
Chain of Cytochrome P450 2C19 (Homo sapiens) (P33261 whole entry, looked up): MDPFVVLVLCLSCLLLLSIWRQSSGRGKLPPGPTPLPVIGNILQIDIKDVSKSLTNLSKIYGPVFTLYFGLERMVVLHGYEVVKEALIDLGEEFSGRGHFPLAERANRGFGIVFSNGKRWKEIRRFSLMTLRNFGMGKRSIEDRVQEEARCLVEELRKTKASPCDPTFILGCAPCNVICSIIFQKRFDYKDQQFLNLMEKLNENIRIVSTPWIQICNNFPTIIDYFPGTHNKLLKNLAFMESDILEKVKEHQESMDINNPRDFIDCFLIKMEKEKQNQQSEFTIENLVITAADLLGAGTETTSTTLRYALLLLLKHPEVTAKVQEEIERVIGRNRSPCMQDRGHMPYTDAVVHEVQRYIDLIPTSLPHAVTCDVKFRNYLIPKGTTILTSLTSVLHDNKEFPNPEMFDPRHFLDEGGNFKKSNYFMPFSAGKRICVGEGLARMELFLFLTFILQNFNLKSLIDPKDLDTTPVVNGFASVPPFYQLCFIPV
Chain of Nuclear receptor subfamily 1 group I member 2 (Rattus norvegicus) (Q9R1A7 whole entry, looked up): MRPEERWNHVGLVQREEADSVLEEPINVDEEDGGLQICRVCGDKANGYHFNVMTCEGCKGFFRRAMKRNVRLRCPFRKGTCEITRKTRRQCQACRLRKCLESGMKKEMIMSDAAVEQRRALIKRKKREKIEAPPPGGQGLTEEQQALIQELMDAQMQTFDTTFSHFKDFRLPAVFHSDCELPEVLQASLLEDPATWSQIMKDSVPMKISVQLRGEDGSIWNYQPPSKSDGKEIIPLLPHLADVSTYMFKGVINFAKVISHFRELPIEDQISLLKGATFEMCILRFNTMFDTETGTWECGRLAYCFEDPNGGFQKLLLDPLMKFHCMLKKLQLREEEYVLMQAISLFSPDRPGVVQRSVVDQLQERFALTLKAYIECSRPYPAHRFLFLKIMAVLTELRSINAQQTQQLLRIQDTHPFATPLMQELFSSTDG

With `Cc1ccc([N+](=O)[O-])cc1N`, the Potency result in experiment [1], in experiment [2], in experiment [3], in experiment [4], in experiment [5] and in experiment [6] was “inactive” each time. Moreover, in experiment [10], the Potency entry is “inactive”. Besides, the Potency in experiment [7] was 35.5 µM (active) and 39.9 µM (active); in experiment [8], 35.5 µM (active) and 44.8 µM (active); in experiment [9], 11.2 µM (active) and 8.94 µM (active).
For the molecule `NC(=O)NC(N)=O`, the Potency result in [1], in [2], in experiment [3], in [4], in experiment [5] and in experiment [6] was “inactive” throughout. Moreover, the Potency entry in experiment [7], in experiment [8], in experiment [11], in experiment [9], in [10] and in experiment [12] was “inactive” in each case.
With `O=c1c(O)c(-c2ccc(O)c(O)c2)oc2cc(O)cc(O)c12`, the Potency entry in experiment [1], in experiment [2], in [4], in experiment [14], in [8] and in experiment [10] was “inactive” throughout. Moreover, the Potency was 54.5 µM (active) in experiment [3]; 48.6 µM (active) and 54.5 µM (active) in experiment [5]; 48.6 µM (active) and 69.1 µM (active) in [6]; 63.4 µM (active) and inactive in experiment [7]. For the same molecule, the max activation in experiment [13] was -3.01% (inactive). Besides, in [15], the molecule was classed as inactive.
As to `OCC(O)CS` (stereo not drawn), the Potency entry in experiment [1], in experiment [2], in experiment [3], in experiment [4], in [5] and in [6] was “inactive” in each case. The Potency result in [14], in experiment [7], in experiment [8], in experiment [11], in experiment [9] and in [10] was “inactive” throughout. Also, in experiment [12], the Potency entry was “inactive”. Further, the max activation in [13] is -1.93% (inactive). Besides, the molecule was called inactive in experiment [15].
Regarding `COC(=O)OC`, the Potency entry in experiment [1], in experiment [2], in experiment [3], in [4], in experiment [5] and in experiment [6] was “inactive” throughout. In addition, the Potency entry in experiment [7], in experiment [8], in experiment [11], in experiment [9], in experiment [10] and in experiment [12] was “inactive” throughout.
On to `CC/C=C(\C(=O)N[C@@H]1C(=O)N2C(C(=O)OCOC(=O)C(C)(C)C)=C(COC(N)=O)CS[C@H]12)c1csc(N)n1`, for which the Potency result in experiment [1], in experiment [2], in [3], in experiment [4], in [5] and in experiment [6] was “inactive” in each case. In addition, the Potency entry in experiment [7] and in experiment [10] was “inactive” throughout. For the same molecule, the Potency is 19.5 µM (active) in [8]; 12.3 µM (active) and 7.76 µM (active) in [11]; 27.5 µM (active) and inactive in [9].
Consider `O=C(O)Cc1c[nH]c2ccccc12`, for which the Potency result in [1], in [2], in experiment [3], in experiment [4], in [5] and in [6] was “inactive” in each case. Moreover, the Potency result in [7], in experiment [9], in [10] and in [12] was “inactive” in each case. Also, the Potency in [8] is 17.8 µM (active) and inactive; in experiment [11], 31.7 µM (active) and inactive.
On to `CC(=O)OCc1ccc2c(c1)OCO2`, for which the Potency result in experiment [1], in [2], in experiment [3], in experiment [4], in [5] and in experiment [6] was “inactive” each time. Besides, the Potency entry in experiment [7] and in experiment [10] was “inactive” throughout. The Potency in experiment [8] was 35.7 µM (active) and 31.7 µM (active); in experiment [11] it was 25.2 µM (active) and 35.6 µM (active); in experiment [9], 2.01 µM (active) and 2.52 µM (active); in experiment [12] it was 20.1 µM (active) and 39.9 µM (active).
With `O=C1CCCCCCCCCCC1`, the Potency entry in experiment [1], in experiment [2], in experiment [3], in experiment [4], in experiment [5] and in [6] was “inactive” throughout. Also, the Potency entry in [7], in experiment [8], in experiment [11], in [9], in [10] and in experiment [12] was “inactive” throughout.

Values taken from PubChem BioAssay (Tox21).
